Our source for the Potency values is PubChem BioAssay (NCATS).

Records with an inconclusive call do not appear. Where a call stands in place of a potency, no number is given. Activity calls are given as the source filed them. Calls come from the whole dose curve; as a rule, active = well fitted inhibition curve with a large enough effect; inconclusive = small, poorly fitted or top-dose-only effect; inactive = flat fitted curve, though single readings scatter.

The target of assay [1] is Glutathione peroxidase 1 (Homo sapiens) (UniProt P07203). Nature of the assay: Primary qHTS Assay for Inhibitors of Recombinant Selenoprotein Glutathione Peroxidase 1 (GPX1) (AID 1845191). In short, it runs like this:
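GR-coupled assay: compounds preincubated 30 min at room temperature with GPX1, then reaction started with CHP; final 10 nM GPX1, 1 mM GSH, 0.5 mM CHP, 0.5 mM NADPH, 100 nM GR, 0.01% BSA, pH 7.5 Tris buffer. NADPH fluorescence (340/450 nm) read at 0 and 15 min.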
(In general: In qHTS, concentration-response curves come from the screen itself.)

Assay [2] deals with Phospholipid hydroperoxide glutathione peroxidase GPX4 (Homo sapiens) (UniProt P36969). In words: Primary qHTS Assay for Inhibitors of Recombinant Selenoprotein Glutathione Peroxidase 4 (GPX4) (AID 1845192). In short, it runs like this: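 GR-coupled assay: recombinant GPX4 preincubated 30 min with compound at room temperature; final 200 nM GPX4, 1 mM GSH, 0.5 mM cumene hydroperoxide, 0.5 mM NADPH, 100 nM GR, 0.01% BSA, pH 7.5 Tris. NADPH fluorescence (340/450 nm) read at 0 and 15 min.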
Chain of Phospholipid hydroperoxide glutathione peroxidase GPX4 (Homo sapiens) (P36969 whole entry, looked up): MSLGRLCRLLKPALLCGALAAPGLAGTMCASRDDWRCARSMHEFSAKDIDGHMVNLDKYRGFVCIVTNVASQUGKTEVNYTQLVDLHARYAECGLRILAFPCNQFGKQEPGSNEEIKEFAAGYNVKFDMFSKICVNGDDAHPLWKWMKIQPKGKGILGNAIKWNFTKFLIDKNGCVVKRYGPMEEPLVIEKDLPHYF
Note: nearly all actives have a fitted effect of over 65% in size.

Chain of Glutathione peroxidase 1 (Homo sapiens) (P07203 whole entry, looked up): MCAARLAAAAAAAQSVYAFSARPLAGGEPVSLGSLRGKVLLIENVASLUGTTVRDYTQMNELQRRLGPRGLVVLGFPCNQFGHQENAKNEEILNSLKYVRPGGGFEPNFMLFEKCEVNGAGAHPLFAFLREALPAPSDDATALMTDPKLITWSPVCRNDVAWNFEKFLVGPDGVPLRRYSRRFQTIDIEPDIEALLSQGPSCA

For `CCC(C)CC(C)CCCCCCCCC(=O)N[C@H]1C[C@@H](O)[C@@H](NCCN)NC(=O)[C@@H]2[C@@H](O)CCN2C(=O)[C@H]([C@H](O)CCN)NC(=O)[C@H]([C@@H](O)[C@H](O)c2ccc(O)cc2)NC(=O)[C@@H]2C[C@@H](O)CN2C(=O)[C@H]([C@@H](C)O)NC1=O` (stereo partly specified), the Potency entry in assay [1] and in assay [2] was “inactive” throughout.

Turning to `CCC1(C)OC(=O)N(C)C1=O` (stereo unspecified), the Potency result in assay [1] and in assay [2] was “inactive” throughout.

As to `CN(C)CC(=O)O`, the Potency result in assay [1] and in assay [2] was “inactive” throughout.

As for `CC(C)(C)NCC(O)COc1ccccc1C#N` (stereo unspecified), the Potency result in assay [1] and in assay [2] was “inactive” throughout.

For the compound `CC(OC(=O)NCC1(CC(=O)O)CCCCC1)OC(=O)C(C)C` (stereo unspecified), the Potency entry in assay [1] and in assay [2] was “inactive” each time.

As for `CN(CCCCCCN(C)C(=O)Oc1ccc[n+](C)c1)C(=O)Oc1ccc[n+](C)c1`, the Potency entry in assay [1] and in assay [2] was “inactive” throughout.

On to `COc1ccc(-c2c(Cl)ncn2-c2ccc(S(N)(=O)=O)cc2)cc1F`, for which the Potency result in assay [1] and in assay [2] was “inactive” each time.

Consider `CCOc1ccc(Cc2cc([C@@]34OC[C@@](CO)(O3)[C@@H](O)[C@H](O)[C@H]4O)ccc2Cl)cc1`, for which the Potency result in assay [1] and in assay [2] was “inactive” in each case.
